Data reported in the supplement of paper PMC6555819.

How the values were obtained:
Experiment in all cases: PBM binding z-score (relative to random genomic background probes); higher = stronger binding; sequences stand for … in GC…GCGATTGACAGCGTAGAATGAAGG
[1] = system: FXR:RXRa (NR concentration 270 nM, RXRa partner concentration 90 nM)
Procedure, shortened: (§1)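 Binding z-scores take random background probes as their reference. They come from custom Agilent 4×180K protein-binding microarrays incubated 1 h with ligand-free nuclear receptor dimers, with antibodies against each partner (one per run) detecting binding. Scanned fluorescence was regression-normalized.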

[2] = system: LXRa:RXRa (NR concentration 270 nM, RXRa partner concentration 90 nM)
Procedure, shortened: as §1

[3] = system: LXRa homodimer (NR concentration 270 nM)
Procedure, shortened: as §1

[4] = system: LXRb:RXRa (NR concentration 270 nM, RXRa partner concentration 90 nM)
Procedure, shortened: as §1

[5] = system: LXRb homodimer (NR concentration 270 nM)
Procedure, shortened: as §1

[6] = system: PPARa:RXRa (NR concentration 270 nM, RXRa partner concentration 90 nM)
Procedure, shortened: as §1

[7] = system: PPARg:RXRa (NR concentration 180 nM, RXRa partner concentration 90 nM)
Procedure, shortened: as §1

[8] = system: PPARg:RXRa 270nM:90nM, anti-RXR (NR concentration 270 nM, RXRa partner concentration 90 nM)
Procedure, shortened: as §1

[9] = system: PPARg:RXRa 30nM:10nM, anti-RXR (NR concentration 30 nM, RXRa partner concentration 10 nM)
Procedure, shortened: as §1

[10] = system: PPARg:RXRa 90nM:30nM, anti-RXR (NR concentration 90 nM, RXRa partner concentration 30 nM)
Procedure, shortened: as §1

[11] = system: PPARg:RXRa DBDmut IVT, anti-RXR (DBD mutation: RXRa K156A/R161A, NR concentration 270 nM, RXRa partner concentration 90 nM)
Procedure, shortened: as §1

[12] = system: PPARg:RXRa IVT, anti-PPARg (NR concentration 270 nM, RXRa partner concentration 90 nM)
Procedure, shortened: as §1

[13] = system: PPARg DBDmut:RXRa IVT, anti-PPARg (DBD mutation: PPARg1 K132A/R137A, NR concentration 270 nM, RXRa partner concentration 90 nM)
Procedure, shortened: as §1

[14] = system: PPARg DBDmut IVT, anti-PPARg (DBD mutation: PPARg1 K132A/R137A, NR concentration 270 nM)
Procedure, shortened: as §1

[15] = system: PPARg homodimer (NR concentration 180 nM)
Procedure, shortened: as §1

[16] = system: PXR:RXRa (NR concentration 270 nM, RXRa partner concentration 90 nM)
Procedure, shortened: as §1

[17] = system: PXR homodimer (NR concentration 270 nM)
Procedure, shortened: as §1

[18] = system: RARa:RXR (NR concentration 270 nM, RXRa partner concentration 90 nM)
Procedure, shortened: as §1

[19] = system: RARa homodimer (NR concentration 270 nM)
Procedure, shortened: as §1

[20] = system: RARb:RXRa (NR concentration 270 nM, RXRa partner concentration 90 nM)
Procedure, shortened: as §1

Row | Sequence | PBM binding z-score [1] | PBM binding z-score [2] | PBM binding z-score [3] | PBM binding z-score [4] | PBM binding z-score [5] | PBM binding z-score [6] | PBM binding z-score [7] | PBM binding z-score [8] | PBM binding z-score [9] | PBM binding z-score [10] | PBM binding z-score [11] | PBM binding z-score [12] | PBM binding z-score [13] | PBM binding z-score [14] | PBM binding z-score [15] | PBM binding z-score [16] | PBM binding z-score [17] | PBM binding z-score [18] | PBM binding z-score [19] | PBM binding z-score [20]
1 | CCTACTGCGCCATTCAGAGGTCATTGATCATATG | 3.32 | 4.74 | 7.35 | 4.35 | 1.54 | 3.8 | 0.615 | 1.89 | 0.275 | 0.91 | 0.443 | 1.07 | 0.596 | 0.708 | 2.61 | 4.86 | 2.44 | 4.54 | 1.18 | 3.05
2 | ATCGAAGGGTCGTGAGGTGAGTATACAGAAAGGC | 2.2 | 1.7 | -0.107 | 1.58 | 0.162 | 3.34 | 1.74 | 1.77 | 0.78 | 1.23 | -0.293 | 1.48 | 0.829 | 0.999 | 1.33 | 2 | 0.191 | 2.84 | 0.629 | 2.61
3 | ATCTCTAGGTAAGCAAGTTCAGTGAATGCCGAAC | 0.021 | 0.323 | 0.32 | -0.00291 | 0.392 | 0.496 | 0.0727 | 0.538 | 0.367 | 0.23 | 1.64 | 1.7 | 0.134 | -0.0297 | 0.55 | 1.37 | 1.12 | 0.257 | 0.268 | 0.858
4 | AGAATGAGGTTATTAAGATCAGGGAATTGCGGTC | 1.82 | 1.51 | 0.178 | 1.26 | -0.237 | 2.39 | 1.44 | 1.72 | 0.425 | 0.999 | 3.22 | 2.5 | 1.04 | 0.418 | 1.11 | 1.48 | 0.762 | 1.56 | 0.273 | 1.46
5 | CCTTGCGGGTCACGAGGTTATAGCACGACGAGCG | 6.38 | 4.25 | 0.382 | 3.71 | -0.139 | 5.87 | 7.48 | 6.95 | 4.06 | 5.86 | 5.74 | 6.59 | 3.45 | 2.14 | 3.48 | 4.41 | 0.214 | 6.01 | 0.851 | 4.47
6 | TAGCCTAGGTCTTGCGGGCCAGTATAGTGTCGGC | -0.844 | -0.906 | -0.807 | -1.17 | -1.2 | -0.636 | -0.663 | -0.775 | -0.745 | -1.05 | -0.581 | -0.0643 | -0.303 | -0.84 | -1.39 | -1.05 | -1.29 | -0.863 | -1.17 | -0.327
7 | ATATCTAGGTAAAGTTCAGTGAAAGATCGATAGA | 1.18 | 1.84 | 1.43 | 1.36 | 0.639 | 3.42 | 5.08 | 5.21 | 2.95 | 4.9 | 6.18 | 5.91 | 1.87 | 1.59 | 1.46 | 1.95 | 1.41 | 1.52 | 1.3 | 2.74
